{
  "source": "PubChem BioAssay (Tox21)",
  "note": "Values without a mark were called inactive. Calls of active or inactive are those of the source. The call rests on the fitted dose curve. On the % scale 0 is the no-effect control and ±100 the full control effect.",
  "data": [
    {"molecular_target": "Estrogen receptor (Homo sapiens) (UniProt P03372)", "sequence (P03372 whole entry, looked up)": "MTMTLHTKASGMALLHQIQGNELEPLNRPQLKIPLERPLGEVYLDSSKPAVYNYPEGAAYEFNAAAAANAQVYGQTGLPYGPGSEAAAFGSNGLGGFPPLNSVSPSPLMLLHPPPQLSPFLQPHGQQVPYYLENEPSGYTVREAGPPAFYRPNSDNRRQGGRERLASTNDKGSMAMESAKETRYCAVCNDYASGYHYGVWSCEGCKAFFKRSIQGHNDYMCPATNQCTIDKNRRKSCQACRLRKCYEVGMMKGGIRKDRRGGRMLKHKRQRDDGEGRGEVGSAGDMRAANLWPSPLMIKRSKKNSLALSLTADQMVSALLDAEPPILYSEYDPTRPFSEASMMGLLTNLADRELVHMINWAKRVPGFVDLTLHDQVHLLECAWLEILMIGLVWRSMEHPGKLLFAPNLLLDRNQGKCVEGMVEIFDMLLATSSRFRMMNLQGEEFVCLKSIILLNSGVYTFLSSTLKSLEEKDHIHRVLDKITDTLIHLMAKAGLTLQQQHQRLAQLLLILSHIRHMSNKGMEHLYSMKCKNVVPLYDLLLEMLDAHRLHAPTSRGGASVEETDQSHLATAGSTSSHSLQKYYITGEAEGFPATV", "test": "qHTS assay to identify small molecule agonists of the estrogen receptor alpha (ER-alpha) signaling pathway in the presence of an antagonist (AID 1259383); further: top concentration of the series differs between compounds; nearly all actives have a fitted effect of over 15% in size", "conditions": "VM7Luc4E2 cells, ERE-luciferase, +ICI-182,780, 22 h; series mostly up to 92.4 µM; activation: at the top concentration", "excerpt": "National Center for Advancing Translational Sciences [NCATS] NIH Chemical Genomics Center [NCGC] U.S. Environmental Protection Agency [EPA] National Institutes of Environmental Health Sciences [NIEHS] National Toxicology Program [NTP] Assay overview: Estrogen receptor (ER), a member of nuclear hormone receptor plays an important role in development, metabolic homeostasis and reproduction. Two subtypes of ER, ER-alpha and ER-beta, have similar expression patterns with some uniqueness in both types. Endocrine disrupting chemicals (EDCs) and their interactions with steroid hormone receptors like ER causes disruption of normal endocrine function. Therefore, it is important to understand the effect of environmental chemicals in ER signaling pathway. For identifying ER agonists, VM7Luc4E2 cell line has been used in the current assay. VM7Luc4E2 cell line (provided by Denison MS, University of California) endogenously expresses full-length ER-alpha and is stably transfected with a plasmid containing four estrogen responsive elements (ERE) upstream of a luciferase reporter gene. This current screening for measuring luciferase reporter gene activity using VM7Luc4E2 cells against Tox21 10K library collection is a confirmation study on agonist mode screening in presence of ER-antagonist (ICI-182,780) at 10.0nM final concentration.\nAssay Protocol Summary: VM7Luc4E2 cells were cultured in phenol red free assay medium containing 10% charcoal stripped FBS for 5 days prior to the assay. The cells were dispensed at 4,000 cells in 4uL of assay medium per well into white wall/solid-bottom 1536-well plates (Corning Life Sciences, Corning, NY) using a Multidrop Combi (Thermo Fisher Scientific Inc., Waltham, MA) dispenser. After the assay plates were incubated at 37C and 5% CO2 for 24hr, 1uL of 10.0nM (final concentration) ICI-182,780 or assay buffer was added using two separate tips of Flying Reagent Dispenser (FRD, Aurora Discovery, San Diego, CA). Then 23nL of compounds dissolved in DMSO at 15 concentrations and positive controls or DMSO only was transferred to the assay plates by a Pintool station (Wako, San Diego, CA). The assay plates were incubated at 37C and 5% CO2 for 22hr. For luciferase read, 4uL/well ONE-Glo reagent (Promega Corporation, Madison, WI) was added to each well using FRD and after 30min incubation at room temperature, luminescence signal was measured on ViewLux plate reader (PerkinElmer, Shelton, CT).", "values": [
      {"smiles": "COc1ccc(C(c2ccc(OC)cc2)C(Cl)(Cl)Cl)cc1", "activation": "0.317%"},
      {"smiles": "CCN(CC)C(=O)Cl", "activation": "-2.24%"},
      {"smiles": "CCC1(c2cnc[nH]2)Cc2ccccc2C1", "activation": "-0.271% [at 42.5 µM]"},
      {"smiles": "Oc1c(I)cc(I)cc1I", "activation": "1.03%"},
      {"smiles": "Cc1ccc2nc3sc(=O)sc3nc2c1", "activation": "-0.0346% [at 19 µM]"},
      {"smiles": "CN1CSC(=S)N(C)C1", "outcome": "inactive"},
      {"smiles": "N#Cc1cc([N+](=O)[O-])ccc1N", "activation": "0.163%"},
      {"smiles": "Cc1nnc2n1-c1sc(CCc3ccc(CC(C)C)cc3)cc1C(c1ccccc1Cl)=NC2C", "note": "(stereo not given)", "activation": "0.768% [at 42.5 µM]"},
      {"smiles": "ClC(Cl)=C(c1ccc(Cl)cc1)c1ccccc1Cl", "activation": "0.328%"},
      {"smiles": "O=C(Nc1ccccc1-c1ccc(Cl)cc1)c1cccnc1Cl", "activation": "-2.41%"},
      {"smiles": "CC1COC(Cn2cncn2)(c2ccc(Oc3ccc(Cl)cc3)cc2Cl)O1", "note": "(stereo not given)", "activation": "-14.6%"},
      {"smiles": "O=S(=O)(C(Cl)(Cl)Cl)C(Cl)(Cl)Cl", "activation": "-0.96%"},
      {"smiles": "O=C1C(I)=CC(=C(c2cc(I)c(O)c(I)c2)c2ccccc2C(=O)O)C=C1I", "activation": "-1.42% [at 42.5 µM]"},
      {"smiles": "OC(Cc1ccccc1Cl)(Cn1[nH]cnc1=S)C1(Cl)CC1", "note": "(stereo not given)", "activation": "0.075%"},
      {"smiles": "ClC1=C(Cl)[C@]2(Cl)[C@@H]3[C@@H](Cl)[C@H]4O[C@H]4[C@@H]3C1(Cl)C2(Cl)Cl", "activation": "-1.17%"},
      {"smiles": "O=[N+]([O-])c1c(Cl)c(Cl)cc(Cl)c1Cl", "activation": "-2.98%"},
      {"smiles": "CNC(=O)Oc1cc(C)c(SC)c(C)c1", "activation": "-0.398%"},
      {"smiles": "COc1cc(OC)c(OC)cc1C=O", "activation": "2.11%"},
      {"smiles": "CCOC(=O)C(O)(c1ccc(Cl)cc1)c1ccc(Cl)cc1", "outcome": "inactive"},
      {"smiles": "Cc1cc(C)c(C(=O)P(=O)(c2ccccc2)c2ccccc2)c(C)c1", "activation": "-2.75%"},
      {"smiles": "CC(c1ccccc1)(c1ccc(O)cc1)c1ccc(O)cc1", "activation": "4.01%"},
      {"smiles": "CO/C=C(/C(=O)OC)c1ccccc1Oc1cc(Oc2ccccc2C#N)ncn1", "activation": "-7.62%"},
      {"smiles": "OCC(c1ccc(Cl)cc1)c1ccc(Cl)cc1", "activation": "-3.2%"},
      {"smiles": "c1ccccc1", "activation": "1.22%"},
      {"smiles": "O=C(c1ccccc1)C(Cl)Cl", "activation": "-0.184%"}
    ]}
  ]
}
